Where “and” joins values, the source holds several entries; their conditions need not be identical. Equal entries are not always repeated. This is part of a sample that, as a whole, favours compounds with a hit. Of some 83,000 tested, about 20% had one in any assay.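 Growth was measured after 48 h exposure to one concentration of compound in 96-well plates. Values under 10 count as active.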 Calls of active or inactive are those of the source.
Assays:
Assay in all cases: NCI-60 one-dose screen, 48 h (100 = growth as untreated, 0 = no growth, -100 = all killed)
Settings in all cases: 10 µM unless noted
HCT-15 colon = tested on: HCT-15 colon
HT29 colon = tested on: HT29 colon
SNB-75 CNS = tested on: SNB-75 CNS
SNB-19 CNS = tested on: SNB-19 CNS
U251 CNS = tested on: U251 CNS
PC-3 prostate = tested on: PC-3 prostate
SK-MEL-5 melanoma = tested on: SK-MEL-5 melanoma
UACC-62 melanoma = tested on: UACC-62 melanoma
LOX IMVI melanoma = tested on: LOX IMVI melanoma
SK-MEL-28 melanoma = tested on: SK-MEL-28 melanoma
EKVX NSCLC = tested on: EKVX NSCLC
SN12C renal = tested on: SN12C renal
UO-31 renal = tested on: UO-31 renal
TK-10 renal = tested on: TK-10 renal
ACHN renal = tested on: ACHN renal
CAKI-1 renal = tested on: CAKI-1 renal
A498 renal = tested on: A498 renal
CCRF-CEM leukemia = tested on: CCRF-CEM leukemia
MOLT-4 leukemia = tested on: MOLT-4 leukemia
SK-MEL-2 melanoma = tested on: SK-MEL-2 melanoma

Measured: growth

COc1ccc(/C=C/C(=O)c2ccc(OC)c(S(N)(=O)=O)c2)c(C(F)(F)F)c1
inactive: SNB-75 CNS 37.6% | PC-3 prostate 11.2% | SK-MEL-5 melanoma 18.9% | UACC-62 melanoma 30.6% | SK-MEL-28 melanoma 35.5% | EKVX NSCLC 14.5% | UO-31 renal 25.6% | TK-10 renal 77.9% | CAKI-1 renal 24.7% | A498 renal 195%
active: HCT-15 colon -52% | HT29 colon 6.34% | SNB-19 CNS -28.6% | U251 CNS -64.7% | LOX IMVI melanoma -93% | SN12C renal 8.16% | ACHN renal 9.82% | CCRF-CEM leukemia 2.27% | MOLT-4 leukemia -0.0099%

Cc1cc(Cl)ccc1NC(=O)Nc1ccc(-c2ccc3c(c2)NC(=O)/C3=C\c2ccc[nH]2)cc1
inactive: HCT-15 colon 92.6% | HT29 colon 109% | SNB-75 CNS 99.4% | SNB-19 CNS 94.5% | U251 CNS 103% | PC-3 prostate 104% | SK-MEL-5 melanoma 106% | UACC-62 melanoma 98.5% | LOX IMVI melanoma 101% | SK-MEL-28 melanoma 114% | EKVX NSCLC 67.5% | SN12C renal 97.6% | UO-31 renal 78.3% | TK-10 renal 115% | ACHN renal 98.8% | CAKI-1 renal 99% | A498 renal 119% | CCRF-CEM leukemia 97.8% | MOLT-4 leukemia 86.2%

CS(=O)(=O)Nc1cc(-c2ccc3ncnc(N4CCc5cc(F)c(Cl)cc54)c3c2)cnc1Cl
inactive: HT29 colon 19.7% | SNB-19 CNS 27% | U251 CNS 17.8% | PC-3 prostate 12.9% | SN12C renal 19.3% | CCRF-CEM leukemia 16.7%
active: HCT-15 colon 7.55% | SNB-75 CNS -17.7% | SK-MEL-5 melanoma -72.8% | UACC-62 melanoma -43.2% | LOX IMVI melanoma -29.2% | SK-MEL-28 melanoma -0.47% | EKVX NSCLC -23% | UO-31 renal 5.68% | TK-10 renal -1.98% | ACHN renal 9.43% | CAKI-1 renal -8.1% | A498 renal -36.5% | MOLT-4 leukemia -47.4%

CN(C)C(=O)c1cc(-c2ccc3ncnc(N4CCc5cc(F)c(Cl)cc54)c3c2)cnc1N
active: HCT-15 colon -70.8% | HT29 colon -68.6% | SNB-75 CNS -28.8% | SNB-19 CNS -19.8% | U251 CNS -55.7% | PC-3 prostate 0.623% | SK-MEL-5 melanoma -98.9% | UACC-62 melanoma -83.7% | LOX IMVI melanoma -69.3% | SK-MEL-28 melanoma 0.025% | EKVX NSCLC -84.3% | SN12C renal -9.32% | UO-31 renal -10.3% | TK-10 renal -69.4% | ACHN renal 2.02% | CAKI-1 renal -76.5% | A498 renal -84.2% | CCRF-CEM leukemia -20.5% | MOLT-4 leukemia -38.3%

CC1=C(C)C(=O)C(N2CCSCC2)=CC1=O
inactive: HCT-15 colon 104% | HT29 colon 103% | SNB-75 CNS 80.8% | SNB-19 CNS 87.2% | U251 CNS 96.9% | PC-3 prostate 89.7% | SK-MEL-5 melanoma 96.7% | UACC-62 melanoma 93.3% | LOX IMVI melanoma 83.8% | SK-MEL-28 melanoma 107% | EKVX NSCLC 92.6% | SN12C renal 100% | UO-31 renal 76.2% | ACHN renal 96.6% | CAKI-1 renal 93.2% | A498 renal 98.2% | CCRF-CEM leukemia 81% | MOLT-4 leukemia 86.3%

CN(C)c1nc(NCCNS(=O)(=O)c2ccc(C(=O)/C=C/c3ccccc3)cc2)nc(N2CCOCC2)n1
inactive: SNB-75 CNS 73.2% | SNB-19 CNS 77% | U251 CNS 44% | PC-3 prostate 59.6% | SK-MEL-5 melanoma 83.5% | UACC-62 melanoma 72.8% | SK-MEL-28 melanoma 88% | EKVX NSCLC 77.6% | SN12C renal 79.8% | UO-31 renal 70.9% | TK-10 renal 108% | ACHN renal 87% | CAKI-1 renal 68.5% | A498 renal 77.2% | CCRF-CEM leukemia 55.1% | MOLT-4 leukemia 13.9%
active: HCT-15 colon -45.3% | HT29 colon 3.67% | LOX IMVI melanoma -63.1%

CC(C)(C)C(=O)c1c2c(c3ccc4c5ccccc5ccc4n13)C(=O)c1ccccc1C2=O
inactive: HCT-15 colon 81.7% | HT29 colon 111% | SNB-75 CNS 122% | SNB-19 CNS 88.7% | U251 CNS 98.5% | PC-3 prostate 83% | SK-MEL-5 melanoma 78.8% | UACC-62 melanoma 97.2% | LOX IMVI melanoma 73.2% | SK-MEL-28 melanoma 105% | EKVX NSCLC 86.2% | UO-31 renal 67.9% | TK-10 renal 118% | ACHN renal 79.2% | CAKI-1 renal 85.4% | A498 renal 188% | CCRF-CEM leukemia 99.7% | MOLT-4 leukemia 94.3%

O=C(Nc1ccc(F)cc1)Nc1nc2ccc([N+](=O)[O-])cc2s1
active: HCT-15 colon 6.88% | HT29 colon 4.5% | SNB-75 CNS -16.6% | U251 CNS 6.53% | SK-MEL-5 melanoma -84% | UACC-62 melanoma -5.55% | SK-MEL-28 melanoma 7.31% | SK-MEL-2 melanoma -44.6% | EKVX NSCLC 1.79% | SN12C renal -0.399% | UO-31 renal 4.33% | TK-10 renal 6.73% | ACHN renal 2.52% | CAKI-1 renal -12.5% | A498 renal -15%
inactive: SNB-19 CNS 15.1% | PC-3 prostate 18.4% | CCRF-CEM leukemia 11.5% | MOLT-4 leukemia 14.6%

COc1ccccc1NC(=O)N/N=C/c1c[nH]c2ccccc12
active: HT29 colon 4.72% | SK-MEL-5 melanoma 4.48% | LOX IMVI melanoma -51.2% | MOLT-4 leukemia 7.13%
inactive: HCT-15 colon 13.8% | SNB-75 CNS 20.8% | SNB-19 CNS 40.6% | U251 CNS 20% | PC-3 prostate 35.2% | UACC-62 melanoma 20.3% | SK-MEL-28 melanoma 44.2% | EKVX NSCLC 12.3% | SN12C renal 23.2% | TK-10 renal 33.2% | CAKI-1 renal 42% | A498 renal 60.6% | CCRF-CEM leukemia 17.4%

NNc1ncnc2sc3c(c12)CCN(Cc1ccccc1)C3
inactive: HCT-15 colon 32.9% | HT29 colon 20.7% | SNB-75 CNS 80.7% | SNB-19 CNS 69.4% | U251 CNS 51.4% | PC-3 prostate 59.5% | SK-MEL-5 melanoma 48% | UACC-62 melanoma 53.1% | SK-MEL-28 melanoma 73% | SK-MEL-2 melanoma 82% | EKVX NSCLC 36% | SN12C renal 57% | UO-31 renal 51.7% | TK-10 renal 93.5% | CAKI-1 renal 56.4% | A498 renal 93.7% | CCRF-CEM leukemia 15.8% | MOLT-4 leukemia 19.7%

O=C(Nc1ccc(-c2ccc3c(c2)NC(=O)/C3=C\c2ccc[nH]2)cc1)Nc1ccc(Cl)c(C(F)(F)F)c1
active: MOLT-4 leukemia 9.33%
inactive: HCT-15 colon 26.5% | HT29 colon 17.4% | SNB-75 CNS 38.5% | SNB-19 CNS 72.9% | U251 CNS 37.9% | PC-3 prostate 39.5% | SK-MEL-5 melanoma 49.3% | UACC-62 melanoma 31.7% | SK-MEL-28 melanoma 47.7% | SK-MEL-2 melanoma 34.2% | EKVX NSCLC 25.3% | SN12C renal 19.4% | UO-31 renal 36.1% | TK-10 renal 42.1% | ACHN renal 37.3% | CAKI-1 renal 39.3% | A498 renal 39.2% | CCRF-CEM leukemia 27.4%

COC(=O)c1c(C(=O)OC)c2c3ccccc3c3ccccc3n2c1C(=O)C(F)(F)F
inactive: HCT-15 colon 101% | HT29 colon 103% | SNB-75 CNS 87.9% | SNB-19 CNS 102% | U251 CNS 105% | PC-3 prostate 72.4% | SK-MEL-5 melanoma 93.7% | UACC-62 melanoma 63% | SK-MEL-28 melanoma 103% | SK-MEL-2 melanoma 94.4% | EKVX NSCLC 98.2% | SN12C renal 92.7% | ACHN renal 93.7% | CAKI-1 renal 64.8% | A498 renal 138% | CCRF-CEM leukemia 98.2% | MOLT-4 leukemia 117%

Cc1ccc(C2CC(c3ccc(NC(=S)Nc4ccccc4)cc3)=NN2c2ccc(S(N)(=O)=O)cc2)cc1 (stereo unspecified)
inactive: SNB-75 CNS 21.4% | SNB-19 CNS 23.1% | SK-MEL-5 melanoma 27.9% | UACC-62 melanoma 17% | SK-MEL-2 melanoma 13.4% | SN12C renal 28.3% | TK-10 renal 21.6% | A498 renal 76.4% | CCRF-CEM leukemia 14.5% | MOLT-4 leukemia 25.8%
active: HCT-15 colon 4.26% | HT29 colon 1.32% | U251 CNS 5.8% | PC-3 prostate 7.16% | SK-MEL-28 melanoma -57.7% | EKVX NSCLC 9.1% | UO-31 renal 3.53% | ACHN renal -33.2% | CAKI-1 renal -10.6%

COc1c2c(c(Br)c3c1C(CCc1ccccc1)N(C)CC3)OCO2 (stereo unspecified)
inactive: HCT-15 colon 24.6% | HT29 colon 16.5% | SNB-75 CNS 63.8% | SNB-19 CNS 36.8% | U251 CNS 43.3% | PC-3 prostate 41.3% | SK-MEL-5 melanoma 25.3% | UACC-62 melanoma 16.3% | SK-MEL-28 melanoma 19.2% | SK-MEL-2 melanoma 68.6% | EKVX NSCLC 36.3% | SN12C renal 35% | UO-31 renal 35.9% | TK-10 renal 70.9% | CAKI-1 renal 36% | CCRF-CEM leukemia 30.1% | MOLT-4 leukemia 25.3%

CC(=O)Nc1cccc(-n2c(COc3ccc(I)cc3)nc3ccccc32)c1
-67.3% (active) and 90% (inactive): UO-31 renal
-78.2% (active) and 116% (inactive): ACHN renal
inactive: HCT-15 colon 69.6% and 108% | HT29 colon 105% and 119% | SNB-75 CNS 57.8% and 93.3% | SNB-19 CNS 93.5% and 103% | U251 CNS 81.8% and 105% | PC-3 prostate 63.3% and 107% | SK-MEL-5 melanoma 74.1% and 104% | UACC-62 melanoma 61.4% and 97.8% | SK-MEL-28 melanoma 107% and 116% | SK-MEL-2 melanoma 82.8% and 118% | EKVX NSCLC 86% and 102% | SN12C renal 95.7% and 111% | TK-10 renal 102% and 104% | CAKI-1 renal 56.7% and 105% | A498 renal 114% and 136% | CCRF-CEM leukemia 90.4% and 96.2% | MOLT-4 leukemia 83.6% and 102%
